Screening results as filed in PubChem.
pPAFAH inh: inhibitors of human plasma PAF acetylhydrolase (pPAFAH) | inhibition, % at 3.39 µM | actives 1.5% (n = 330,000) | recombinant pPAFAH, FP-rhodamine probe fluorescence polarization;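 active = inhibition above the mean inhibition across the screen plus 3 SD, cut at about 25% in these data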;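 also: inhibitors block binding of the rhodamine activity-based probe so polarization drops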
Target sequence (Q13093 whole entry, looked up): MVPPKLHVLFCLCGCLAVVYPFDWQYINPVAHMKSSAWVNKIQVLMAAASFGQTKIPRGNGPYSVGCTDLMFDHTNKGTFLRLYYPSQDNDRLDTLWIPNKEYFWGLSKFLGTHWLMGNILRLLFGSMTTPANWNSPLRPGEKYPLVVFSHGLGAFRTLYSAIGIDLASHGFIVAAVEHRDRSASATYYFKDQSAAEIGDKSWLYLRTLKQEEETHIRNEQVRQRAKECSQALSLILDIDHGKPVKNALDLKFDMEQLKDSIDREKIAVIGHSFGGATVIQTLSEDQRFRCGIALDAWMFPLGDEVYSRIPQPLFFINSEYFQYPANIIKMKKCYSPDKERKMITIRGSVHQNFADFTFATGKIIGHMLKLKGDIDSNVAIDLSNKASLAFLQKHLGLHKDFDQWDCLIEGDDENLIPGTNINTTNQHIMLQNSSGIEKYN
PAFAH1B3 FP inh: blocks human PAF acetylhydrolase 1B catalytic subunit 3 | recombinant PAFAH1B3, FP-rhodamine probe, fluorescence polarization | actives 0.28% (n = 340,000) | inhibition, % at 3.39 µM;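 active = inhibition above the screen-wide average of all tested compounds plus 3 SD, cut at about 25% in these data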
PAFAH1B2 FP inh: PAFAH1B2 (human) inhibition; recombinant PAFAH1B2, FP-rhodamine activity probe, fluorescence polarization; inhibition, % at 3.39 µM; actives 1.2% (n = 340,000);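 active = inhibition above the mean of all tested compounds plus 3 SD, cut at about 24% in these data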
Target sequence (P68402 whole entry, looked up): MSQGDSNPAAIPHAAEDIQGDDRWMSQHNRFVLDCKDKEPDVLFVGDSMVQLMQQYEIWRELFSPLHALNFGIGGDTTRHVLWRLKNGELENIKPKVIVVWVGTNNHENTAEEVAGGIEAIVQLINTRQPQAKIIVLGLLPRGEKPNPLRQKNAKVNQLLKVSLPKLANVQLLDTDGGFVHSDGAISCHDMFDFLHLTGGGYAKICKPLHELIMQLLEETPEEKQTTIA
PME-1 primary: PME-1 (human) inhibition; inhibition, % at 5.9 µM; recombinant PME-1, FP-Rh probe fluorescence polarization; actives 0.53% (n = 320,000); Q9Y570;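 active = inhibition above the campaign mean of all compounds plus 3 SD, cut at about 26% in these data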;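 also: competitive labeling of PME-1 active site by serine hydrolase directed probe; inhibitors block probe labeling so polarization falls and inhibition rises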
Fam108B counter: counter-screen for RBBP9 inhibitors: inhibitors of mouse Fam108B; inhibition, % at 9.51 µM; actives 0.33% (n = 300,000); recombinant Fam108B, FP-Rh probe fluorescence polarization;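 active = inhibition above the screen mean inhibition plus 3 SD, computed separately per campaign, cut at about 18% in these data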;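 also: inhibitors lower polarization as less probe binds the enzyme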
PAFAH2 inh: PAFAH2 (human) inhibition. Q99487. recombinant PAFAH2, FP-rhodamine activity probe, fluorescence polarization. inhibition, % at 3.39 µM. actives 0.99% (n = 340,000);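 active = inhibition above the mean over all tested compounds plus 3 SD, cut at about 30% in these data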;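 also: inhibitors block probe labeling of enzyme so polarization drops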
Fam108b inh conf: confirmation of mouse Fam108b serine hydrolase inhibitors. shares compounds with Fam108B counter. recombinant Fam108b, FP-Rh probe fluorescence polarization. actives 44% (n = 930). inhibition, % at 9.51 µM;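 active = inhibition above a limit from the primary screen, the mean over all compounds plus 3 SD, cut at about 19% in these data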;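 also: inhibitors free the probe so polarization falls as inhibition rises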
Fam108b ABPP HTS: inhibits mouse Fam108b in gel-based ABPP; inhibition, % at 20 µM; shares compounds with Fam108B counter; actives 44% (n = 260); recombinant Fam108b, fluorophosphonate probe; in the data active = inhibition above about 40%
Hits are given with their value. This is a sample that favours compounds with a hit; in the whole collection about 2.9% have one here.

For CC(C)C(NC(=O)c1ccc(C(C)(C)C)cc1)C(=O)NCC1(N(C)C)CCCCC1 (stereo unspecified) the results were pPAFAH inh inactive, PAFAH1B3 FP inh inactive, PAFAH1B2 FP inh inactive, PME-1 primary inactive, Fam108B counter inactive and PAFAH2 inh inactive.
Screening CCCCCCCCCCCCCCCC[N+](C)(C)CCN(Cc1ccc(OC)cc1)c1ncccn1 returned pPAFAH inh 31.8, PAFAH1B3 FP inh inactive, PAFAH1B2 FP inh inactive, PME-1 primary inactive, Fam108B counter 21.9, PAFAH2 inh inactive and Fam108b inh conf 22.4.
O=C(COC(=O)/C=C/c1cccs1)Nc1nc(-c2cccc(Br)c2)cs1 was read as pPAFAH inh inactive, PAFAH1B3 FP inh inactive, PAFAH1B2 FP inh inactive, PME-1 primary 44, Fam108B counter 21, PAFAH2 inh inactive and Fam108b inh conf inactive.
For O=C(O)COc1ccccc1-c1ccccc1 the results were pPAFAH inh inactive, PAFAH1B3 FP inh inactive, PAFAH1B2 FP inh inactive, PME-1 primary inactive, Fam108B counter inactive and PAFAH2 inh inactive.
Screening O=C(c1ccc(N2CCN(C(=O)c3ccc(F)cc3F)CC2)cc1)c1cccc(F)c1 returned pPAFAH inh inactive, PAFAH1B3 FP inh inactive, PAFAH1B2 FP inh inactive, PME-1 primary inactive, Fam108B counter inactive and PAFAH2 inh inactive.
CCCN(CCC)CCCNC(=O)c1cn(CC)c2ccc(S(=O)(=O)N3CCc4ccccc4C3)cc2c1=O was read as pPAFAH inh inactive, PAFAH1B3 FP inh inactive, PAFAH1B2 FP inh inactive, PME-1 primary inactive, Fam108B counter inactive and PAFAH2 inh inactive.
Screening CCc1ccc(S(=O)(=O)ON2C(=O)c3ccccc3C2=O)cc1 returned PAFAH1B3 FP inh inactive, PAFAH1B2 FP inh inactive and PAFAH2 inh inactive.
For Cc1ccc(C(=O)NC(=S)Nc2ccc3c(c2)OCCO3)c(C)c1 the results were pPAFAH inh inactive, PAFAH1B3 FP inh inactive, PAFAH1B2 FP inh inactive, PME-1 primary inactive, Fam108B counter 26, PAFAH2 inh inactive and Fam108b inh conf inactive.
For Cc1ccc(NC(=O)CC(=O)c2ccc([N+](=O)[O-])cc2)cc1S(=O)(=O)Nc1cccc(Cl)c1 the results were pPAFAH inh inactive, PAFAH1B3 FP inh inactive, PAFAH1B2 FP inh 27, PME-1 primary inactive, Fam108B counter 25, PAFAH2 inh inactive and Fam108b inh conf inactive.
For O=C(Nc1ccc(-c2csc(Nc3ccc(Cl)cc3)n2)cc1)c1cc([N+](=O)[O-])cc(C(F)(F)F)c1 the results were pPAFAH inh inactive, PAFAH1B3 FP inh inactive, PAFAH1B2 FP inh inactive, PME-1 primary inactive, Fam108B counter 29, PAFAH2 inh inactive and Fam108b inh conf inactive.
`N#Cc1c(N2CCCC2)nc(N)c2c(N)nc(N3CCCC3)cc12` gave pPAFAH inh inactive, PAFAH1B3 FP inh 62.8, PAFAH1B2 FP inh 41.5, PME-1 primary inactive, Fam108B counter 57.9, PAFAH2 inh 59.2, Fam108b inh conf 126.0 and Fam108b ABPP HTS inactive.
Screening O=C(O)c1cccc(-c2ccc(/C=c3/sc4nc5ccccc5n4c3=O)o2)c1 returned pPAFAH inh 26.2, PAFAH1B3 FP inh 26.0, PAFAH1B2 FP inh inactive, PME-1 primary inactive, Fam108B counter 25.3, PAFAH2 inh inactive and Fam108b inh conf inactive.
Screening Cc1cc(CNC(=O)COC(=O)C2CC3CCCC(C2)C3=O)cc(C)c1O (stereo unspecified) returned pPAFAH inh inactive, PAFAH1B3 FP inh inactive, PAFAH1B2 FP inh inactive and PAFAH2 inh inactive.
Screening CCNC(=S)Nc1cc(OCC)c(NC(=O)c2ccco2)cc1OCC returned pPAFAH inh inactive, PAFAH1B3 FP inh inactive, PAFAH1B2 FP inh inactive, PME-1 primary inactive, Fam108B counter inactive and PAFAH2 inh inactive.
Screening Cc1[nH]c(C)c(S(=O)(=O)N(Cc2ccccc2)C(C)C)c1C(=O)N1CCCC1 returned pPAFAH inh inactive, PAFAH1B3 FP inh inactive, PAFAH1B2 FP inh inactive, PME-1 primary inactive, Fam108B counter inactive and PAFAH2 inh inactive.
`CCc1cc2c(SCC(=O)N3CC(=O)Nc4ccccc43)ncnc2s1` gave pPAFAH inh inactive, PAFAH1B3 FP inh inactive, PAFAH1B2 FP inh inactive, PME-1 primary inactive, Fam108B counter inactive and PAFAH2 inh inactive.
Screening Cc1cccc(C)c1NC(=O)c1cccc2c1-c1ccccc1C2=O returned pPAFAH inh inactive, PAFAH1B3 FP inh inactive, PAFAH1B2 FP inh inactive, PME-1 primary inactive, Fam108B counter inactive and PAFAH2 inh inactive.
Cc1cc2nc3c(nc2cc1C)CCCC3 was read as pPAFAH inh inactive, PAFAH1B3 FP inh inactive, PAFAH1B2 FP inh inactive, PME-1 primary inactive, Fam108B counter inactive and PAFAH2 inh inactive.
Cc1cc(C)n2nc(CCCCc3nc4nc(C)cc(C)n4n3)nc2n1 was read as pPAFAH inh inactive, PME-1 primary inactive and Fam108B counter inactive.
`Cc1nn(-c2ccccc2)c(C)c1NC(=O)COC(=O)Cc1cccc(C(F)(F)F)c1` gave pPAFAH inh inactive, PAFAH1B3 FP inh inactive, PAFAH1B2 FP inh inactive, PME-1 primary inactive, Fam108B counter inactive and PAFAH2 inh inactive.
Screening C#CCn1cc(/C=N/Nc2nc3ccccc3[nH]2)c2ccccc21 returned pPAFAH inh 29.4, PAFAH1B3 FP inh inactive, PAFAH1B2 FP inh inactive, PME-1 primary inactive, Fam108B counter 30.0, PAFAH2 inh inactive and Fam108b inh conf 20.6.
`COc1ccc(C(=O)/C=C/Nc2ccc(S(=O)(=O)Nc3cccc(C(C)=O)c3)cc2)cc1` gave pPAFAH inh inactive, PAFAH1B3 FP inh inactive, PAFAH1B2 FP inh inactive, PME-1 primary 43, Fam108B counter 34, PAFAH2 inh inactive and Fam108b inh conf 20.
Screening CC(=O)NC(=S)NNC(=O)C(c1ccccc1)c1ccccc1 returned pPAFAH inh inactive, PAFAH1B3 FP inh inactive, PAFAH1B2 FP inh inactive, PME-1 primary inactive, Fam108B counter inactive and PAFAH2 inh inactive.
`O=C(OCc1ccc(Br)cc1)c1ccncc1` gave pPAFAH inh inactive, PAFAH1B3 FP inh inactive, PAFAH1B2 FP inh inactive, PME-1 primary inactive, Fam108B counter inactive and PAFAH2 inh inactive.
N#C/C(=C\c1coc2ccc(O)cc2c1=O)C(=O)Nc1nc2ccccc2s1 was read as pPAFAH inh 33, PAFAH1B3 FP inh inactive, PAFAH1B2 FP inh inactive, PME-1 primary inactive, Fam108B counter 44, PAFAH2 inh inactive and Fam108b inh conf inactive.
`CCc1ccc(S(=O)(=O)/N=C2/C=C(Sc3ncn[nH]3)C(=O)c3ccccc32)cc1` gave pPAFAH inh inactive, PAFAH1B3 FP inh 50, PAFAH1B2 FP inh 50, PME-1 primary 37, Fam108B counter 54, PAFAH2 inh 41 and Fam108b inh conf 57.
`O=C(Nc1cccc(Cl)c1)Nc1ccc2c(c1)OCO2` gave pPAFAH inh inactive, PAFAH1B3 FP inh inactive, PAFAH1B2 FP inh inactive, PME-1 primary inactive, Fam108B counter 19.1, PAFAH2 inh inactive and Fam108b inh conf inactive.
